# Bioassay records as filed in PubChem.
# An excerpt weighted towards active compounds, which were near 2.4% of everything screened.
# D2 ag-1 = Beta-Arrestin HTS for Positive Allosteric Modulators of the Human D2 Dopamine Receptor: Agonists; D(2) dopamine receptor (Homo sapiens), P14416; AID 624465, 2012; DiscoveRx PathHunter D2 beta-arrestin, luminescence, 90 min; 100% = 57 uM dopamine signal; actives 0.084% (n = 360,000); activation, % (test concentration not listed); in the data active means activation above about 40%; inconclusive means between about 15% and that limit
# Target sequence (P14416 whole entry, looked up): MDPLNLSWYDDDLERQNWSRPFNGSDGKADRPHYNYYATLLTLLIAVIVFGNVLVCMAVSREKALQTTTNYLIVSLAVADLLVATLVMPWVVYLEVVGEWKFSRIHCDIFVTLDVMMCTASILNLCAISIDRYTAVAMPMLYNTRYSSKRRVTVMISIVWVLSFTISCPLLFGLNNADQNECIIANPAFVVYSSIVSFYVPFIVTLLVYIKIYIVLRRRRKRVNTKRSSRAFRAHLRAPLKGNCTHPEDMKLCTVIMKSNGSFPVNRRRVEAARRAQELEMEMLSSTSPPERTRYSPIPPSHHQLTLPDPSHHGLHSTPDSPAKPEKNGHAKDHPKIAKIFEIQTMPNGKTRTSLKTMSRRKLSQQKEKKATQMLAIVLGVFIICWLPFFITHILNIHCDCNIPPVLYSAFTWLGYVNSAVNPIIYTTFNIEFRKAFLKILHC
#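 DiscoveRx PathHunter D2 beta-arrestin cells (2,100/well) attached overnight, then compound-stimulated 90 min at 37 C in HBSS/10 mM HEPES/0.1% Tween-20 buffer; beta-galactosidase complementation read by luminescence after 1 h at ambient temperature. Dopamine 57 uM final (EC100) as control.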
# D2 ag-2 = HTS Assay for Allosteric Agonists of the Human D2 Dopamine Receptor: Primary Screen for Agonists; D(2) dopamine receptor (Homo sapiens), P14416; HEK293 T-REx D2 cells, calcium flux agonist mode; activation, % at 2 µM; actives 0.53% (n = 340,000); AID 485358, 2010;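 active means activation over 3 SD above normal in the single-dose calcium agonist read, cut at about 30% in these data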
#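 Tetracycline-induced HEK293 T-REx cells with force-coupled D2 receptor, plated overnight at 30 C, loaded with no-wash calcium dye. After a 10 s baseline, compound was pin-added and calcium flux read kinetically for 180 s; calcium rises flagged agonists.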
# D2 PAM-1 = HTS Assay for Positive Allosteric Modulators of the Human D2 Dopamine Receptor: Primary Screen for Potentiators. potentiation, % at 10 µM. HEK293 T-REx D2, calcium flux, EC20 dopamine potentiation. AID 485347, 2010. actives 0.34% (n = 340,000);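 active means potentiation over 3 SD above the plate norm, cut at about 30% in these data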
#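 Calcium flux readout, no-wash dye, 1 read/s. Inducible HEK293 Trex D2 line, overnight 30 C. Compound alone 180 s (agonist flags), then EC20 dopamine, another 180 s to score potentiation.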
# D2 PAM-2 = Beta-Arrestin HTS for Positive Allosteric Modulators of the Human D2 Dopamine Receptor: Potentiators | D(2) dopamine receptor (Homo sapiens), P14416 | DiscoveRx D2 beta-arrestin cells, luminescence, 90 min; 100% = 57 uM dopamine signal | potentiation, % (no concentration beside the values) | actives 0.23% (n = 360,000) | AID 624464, 2012; in the data active means potentiation above about 50%; inconclusive means mostly about 30% to 49%
#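 D2 cells co-treated with compound plus 50 nM dopamine (EC20) for 90 min at 37 deg C to detect potentiation. Beta-arrestin recruitment was read as enzyme-fragment luminescence after 1 h at ambient temperature. Full response was set by 57 uM dopamine.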
# D2 antagonist = HTS Assay for Allosteric Antagonists of the Human D2 Dopamine Receptor: Primary Screen for Antagonists | D(2) dopamine receptor (Homo sapiens), P14416 | HEK293 TREx D2 cells, calcium flux, dopamine EC80 | inhibition, % at 10 µM | actives 2% (n = 340,000) | AID 485344, 2010; in the data active means inhibition above about 30%; inactive means below that, where a call was filed
#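 Antagonism is scored as inhibition of an EC80 dopamine-evoked calcium signal in a force-coupled, tetracycline-inducible HEK293 T-REx D2 line, with compound present 180 s before agonist.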
# A number is an active result; n = inactive; u = inconclusive; x = not tested or not shown.
SMILES,D2 ag-1,D2 ag-2,D2 PAM-1,D2 PAM-2,D2 antagonist
CCn1c(=O)c2sccc2n2c(CCCC(=O)N3CCN(c4ccc(F)cc4)CC3)nnc12,x,n,n,x,x
Cc1[nH]c(=O)c(C#N)cc1-c1csc(-c2ccccc2)n1,n,n,n,n,39
CCN1CCN(C(=O)c2ccc3c(c2)N(Cc2c(F)cccc2Cl)C(=O)c2ccccc2S3)CC1,x,x,n,x,x
C=Cc1ccc(Cn2c(SCC(=O)N3CCN(c4ccc(F)cc4)CC3)nc3ccccc32)cc1,x,x,n,x,x
CCOC(=O)c1ccccc1NC(=O)c1sc2nc3n(c(=O)c2c1C)CCCCC3,x,n,n,x,x
C/C(=N\O)c1cc(Cl)cc(Cl)c1O,n,n,n,n,n
Cc1ccc(C(=O)NCCN2C3=NC[C@@H](Cc4ccccc4)N3C[C@H]2Cc2ccc(O)cc2)cc1Br,n,n,n,n,68
CC1(C)Oc2ccc(C(=O)Nc3ccccc3F)cc2N(CC(=O)N2CCOCC2)C1=O,n,n,n,n,n
N/C(Cc1ccc(Cl)c(Cl)c1)=N\OC(=O)c1cccs1,n,n,n,81,n
COc1cccc(OC)c1C(=O)OCC(=O)NC1CCCCCC1,n,n,n,n,82
O=[N+]([O-])c1ccccc1/C=C/CN1CCN(Cc2ccc3c(c2)OCO3)CC1,n,n,n,n,31
O=C(Cn1nc(-c2ccccc2)ccc1=O)NCCN1CCN(c2cccc(Cl)c2)CC1,n,n,n,n,63.6
Cc1ccc(OCCN2CCN(CC(O)Cn3c4ccccc4c4ccccc43)CC2)cc1 (stereo unspecified),x,63,n,x,63
CC(C)(C)OC(=O)NCCCCCc1nnc(SCc2ccccc2)o1,n,n,n,n,36
CC(C)(C)N(NC(=O)c1ccccc1)C(=O)c1ccc(C(=O)N(NC(=O)c2ccccc2)C(C)(C)C)cc1,n,n,n,n,33
Clc1ccccc1OCCCCN1CCCCC1,n,n,n,n,77
C=CCc1cccc(C=Nc2c[nH]c(=O)[nH]c2=O)c1O,n,n,n,n,n
COc1ccc(C(CC(=O)Nc2cccc(C)c2C)N2Cc3ccccc3C2=O)cc1 (stereo unspecified),x,n,n,x,x
Cc1ncc([N+](=O)[O-])n1Cc1cccc2ccccc12,n,n,n,n,n
COc1ccc(Cl)cc1NC(=O)Nc1cccc([N+](=O)[O-])c1C,n,n,n,n,66
COc1ccc(OC)c(S(=O)(=O)NCc2cn3c(C)csc3n2)c1,n,x,n,n,x
CC(=O)Nc1ccc(NC(=O)CC(C)n2ccc(C)n2)cc1 (stereo unspecified),x,n,n,x,x
CCC(=O)Nc1nc2c(OC)ccc(OC)c2s1,n,n,n,n,n
CC1CN(C)C(C)CC1OC(=O)C(c1ccccc1)c1ccccc1 (stereo unspecified),n,x,x,n,x
CCOC(=O)C1CCCN(Cc2nc(N)nc(Nc3ccccc3OC)n2)C1 (stereo unspecified),n,n,n,n,34
SMILES,D2 ag-1,D2 ag-2,D2 PAM-1,D2 PAM-2,D2 antagonist
Clc1ccc(/C=C\c2nccc3c2[nH]c2ccccc23)cc1,n,n,n,n,66.4
Cc1cccc(NC(=O)NC(C)C(c2cccs2)N2CCOCC2)c1 (stereo unspecified),n,n,n,n,30.3
CCN(CC(=O)Nc1c(F)cccc1F)C(=O)C1COc2ccccc2O1 (stereo unspecified),n,n,n,n,36
CCOC(=O)C1=C(c2ccccc2)NC(SCC(=O)Nc2cccc(C)c2)=C(C#N)C1c1ccco1 (stereo unspecified),n,n,n,n,n
Cc1ccc(CN2CC(C(=O)O)CC2=O)cc1 (stereo unspecified),n,n,30,n,n
Cc1ccc(NC(=O)c2cc(CN3CCOCC3)on2)cc1Cl,x,n,n,x,x
CCOC(=O)c1ccc(NC(=O)c2cc(=O)c3ccc(C)c(C)c3o2)cc1,x,n,n,x,x
COc1ccc(OC)c(C2C3=C(CCCC3=O)Nc3c2c(=O)n(C)c(=O)n3C)c1 (stereo unspecified),n,n,32,n,n
Cc1noc(/C=C/c2ccccc2F)c1S(=O)(=O)N1CCC(C(=O)N(C)Cc2ccco2)CC1,x,n,n,x,x
CSc1nc(Cl)cc(=O)[nH]1,n,n,n,n,n
O=C(NNC(=S)Nc1ccccc1Cl)c1ccccc1Br,n,n,n,n,53.4
Cc1ccc(S(=O)(=O)N2CCc3cc(C(=O)Nc4c(F)cccc4F)ccc32)cc1,x,n,n,x,x
Cc1ccc(C)c(-c2nnc(NC(=O)c3ccc4c(c3)OCCO4)o2)c1,x,n,x,x,x
COc1ccccc1CCNCc1ccc(OC)c(OCc2ccccc2)c1,n,x,x,n,x
CSc1nc2ccccc2c(=O)n1C1CCCCC1,n,n,n,n,n
CN(C(=O)c1ccc(Br)o1)C1CCS(=O)(=O)C1 (stereo unspecified),n,n,n,n,37.2
c1ccc(CCCCNCC2COc3ccccc3O2)cc1 (stereo unspecified),n,n,n,n,96
NC(=O)c1ccccc1N/C=C/C(=O)c1cccs1,n,n,30.8,n,n
Cc1ccc(S(=O)(=O)C(CNS(=O)(=O)c2ccc(F)c(C(F)(F)F)c2)c2ccco2)cc1 (stereo unspecified),x,n,n,x,x
CCOc1ccc(OCC)c(NC(=O)CSc2nnnn2CC)c1,n,n,32.2,n,n
COc1nc(OC)nc(N2CCCCCC2)n1,n,n,n,n,33.0
CN(Cc1ccccc1F)c1nc(-c2cccnc2)nc2ccccc12,n,x,x,n,x
CCN1CCN(C(=O)Nc2cccc(C(F)(F)F)c2)CC1,n,n,n,n,n
CCn1cc(C(=O)NCCN(CC(C)C)CC(C)C)c(=O)c2cc(S(=O)(=O)N(C)C3CCCCC3)ccc21,x,n,n,x,x
